Source: PubChem BioAssay (NCI)
Compounds without any hit were thinned out: in the full panel of roughly 83,000, 20% have a hit.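 Single-dose data. Exposure time 48 hours. Values below 10 considered active.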 The source made the active and inactive calls.

Legend:
Experiment in all cases: NCI-60 one-dose screen, 48 h (100 = growth as untreated, 0 = no growth, -100 = all killed)
Conditions in all cases: 10 µM unless noted
[1] = system: T-47D breast
[2] = system: BT-549 breast
[3] = system: MDA-MB-435 melanoma
[4] = system: SW-620 colon
[5] = system: MCF7 breast
[6] = system: HCT-116 colon
[7] = system: HCC-2998 colon
[8] = system: KM12 colon

Measured: growth

CSc1nc(-c2ccc(O)cc2O)c2c(=O)[nH]c(Nc3ccc(S(=O)(=O)Nc4nc(C)cc(C)n4)cc3)nc2n1
inactive: [1] 91.5% | [2] 87.1% | [3] 196% | [4] 108% | [5] 113% | [6] 101% | [7] 93.4% | [8] 102%

COc1cccc(C2=NN(C(C)=O)C(c3cc(OC)c(OC)c(OC)c3)C2)c1 (stereo not given)
inactive: [1] 35.2% | [4] 17.3% | [6] 26.9% | [7] 15.7% | [8] 35.9%
active: [2] 7.16% | [3] -28.2% | [5] 3.81%

CC1Cc2ccccc2N1C(=O)c1ccc(C(=O)c2ccccc2)cc1 (stereo not given)
inactive: [1] 91.4% | [2] 84% | [3] 89.1% | [4] 95.1% | [5] 103% | [6] 81.1% | [7] 127% | [8] 101%

O=C(Nc1cccc(Cl)c1)Nc1cccc(Cl)c1
inactive: [1] 19.4% | [2] 96.7% | [3] 88.8% | [4] 81% | [5] 64.3% | [6] 42.5% | [7] 72.6% | [8] 43.6%

COC(=O)CC1=C(c2ccc([N+](=O)[O-])cc2)CCC1=O
inactive: [1] 101% | [2] 110% | [3] 105% | [4] 101% | [5] 104% | [6] 112% | [7] 109% | [8] 107%

CCCCCCCCCCCCC1CCCC(C)C1 (stereo not given)
inactive: [1] 96.4% | [2] 102% | [3] 104% | [4] 101% | [5] 93.6% | [6] 94.9% | [7] 97.7% | [8] 91.3%

COC(=O)C1CCN(S(=O)(=O)c2ccc(-c3ccccc3)cc2)CC1
inactive: [1] 102% | [2] 129% | [3] 111% | [4] 102% | [5] 99.7% | [6] 115% | [7] 103% | [8] 102%

CC(C)=CCNc1ncnc2c1ncn2C1OC(COP(=O)(O)O)C(O)C1O (stereo not given)
active: [1] 3.18% | [2] 2.41%
inactive: [3] 56.7% | [4] 37.6% | [5] 16.5% | [6] 19.2% | [7] 69.6% | [8] 69.6%

Cc1onc(-c2ccccc2Cl)c1C(=O)N[C@@H]1C(=O)N2[C@@H]1SC(C)(C)[C@@H]2C(=O)O
inactive: [1] 98.1% | [2] 100% | [3] 107% | [4] 110% | [5] 101% | [6] 101% | [7] 99.6% | [8] 108%

COC(=O)c1c(NC(=O)CSc2nnnn2-c2ccc(OC)cc2)sc(C)c1C
inactive: [1] 92.5% | [2] 99.6% | [3] 109% | [4] 96.2% | [5] 85.8% | [6] 92.1% | [7] 87.6% | [8] 98.7%

O=C1N=C(N2CCOCC2)S/C1=C\c1cn(-c2ccccc2)nc1-c1ccccc1
inactive: [1] 62.4% | [2] 53.8% | [3] 65.3% | [4] 98.8% | [5] 81.5% | [6] 64.4% | [7] 100% | [8] 96.4%

CCOC(=O)c1sc(NC(=O)COc2cccc(/C=C3\Cc4ccc(Cl)cc4C3=O)c2)nc1C
inactive: [1] 98.8% | [2] 115% | [3] 103% | [4] 94.6% | [5] 54.3% | [6] 12.3% | [8] 103%
active: [7] -19.5%

Clc1ccc2[nH]cc(-c3cncn3CCc3ccccc3)c2c1
inactive: [1] 13.2% | [2] 40.3% | [3] 50.9% | [4] 72.8% | [5] 53.2% | [6] 44.1% | [7] 89.2% | [8] 72.9%

NS(=O)(=O)c1ccc(-n2nc(-c3ccc(Br)cc3)ccc2=O)cc1
active: [3] 0.0656% [100 µM]
inactive: [1] 77% [100 µM] | [2] 38.6% [100 µM] | [4] 63% [100 µM] | [5] 74.8% [100 µM] | [6] 34.8% [100 µM] | [7] 91.9% [100 µM] | [8] 49.6% [100 µM]

CCSCC1CC(O)(c2ccccc2)C(c2ccccc2)C(c2ccc(Cl)cc2)O1 (stereo not given)
inactive: [7] 17.9%
active: [1] -7.67% | [2] 1.88% | [3] -17.3% | [4] 1.98% | [5] 0.0329% | [6] 1.69% | [8] -31.2%

O=C(Oc1cccc2ccccc12)c1ccccc1C(=O)c1ccccc1
inactive: [1] 87.4% | [2] 99.7% | [3] 73.5% | [4] 99.4% | [5] 109% | [6] 82% | [7] 103% | [8] 92.2%

Cc1ccc2c(c1)C(=O)/C(=C\Nc1ccc(C(N)=O)cc1)C(O)O2 (stereo not given)
inactive: [1] 73.9% | [2] 82.4% | [3] 98.4% | [4] 93.2% | [5] 96.6% | [6] 93.5% | [7] 134% | [8] 88.2%

Cc1nn(-c2ccccc2)c2nc(N)c(C3=NCCO3)nc12
inactive: [1] 77.5% | [2] 92.6% | [3] 101% | [4] 92.6% | [5] 83.6% | [6] 95.8% | [7] 101% | [8] 104%

CNCCCn1c2c(c3ccc(F)cc3c1=O)C(=O)c1cc(OC)cnc1-2
active: [1] -2.54% | [2] -6.14% | [3] 4.12% | [4] -2.67% | [5] 0.0252% | [6] -78% | [7] 8% | [8] -0.739%

COc1cc2c(cc1OC)C(=O)/C(=C/c1cccc(OCC(=O)c3ccccc3)c1)C2
inactive: [1] 55.2% | [2] 49.4% | [3] 110% | [4] 74.6% | [5] 60.7% | [6] 64.6% | [7] 111% | [8] 170%

CCCCCCC(CC#N)(CCC)CCCC (stereo not given)
inactive: [1] 112% | [2] 120% | [3] 103% | [4] 107% | [5] 96.1% | [6] 104% | [7] 110% | [8] 111%

N#Cc1ccccc1C#Cc1ccccc1C#Cc1ccc(OCCCCCCOc2ccc(C#Cc3ccccc3C#Cc3ccccc3C#N)cc2)cc1
inactive: [1] 93.4% | [2] 112% | [3] 107% | [4] 96.6% | [5] 78.6% | [6] 91.8% | [7] 107% | [8] 105%

NC(=N\N=C/Cc1ccccc1)/C(N)=N\N=C\Cc1ccccc1
inactive: [1] 91.7% | [2] 104% | [3] 107% | [4] 104% | [5] 101% | [6] 108% | [8] 104%

COc1ccc2cc(C3=CC(=O)CCC3)ccc2c1
inactive: [1] 59.6% | [2] 97.1% | [3] 93% | [4] 117% | [5] 110% | [6] 92.5% | [8] 109%

CC(=O)c1ccc(NS(=O)(=O)c2ccc([N+](=O)[O-])cc2)cc1
inactive: [1] 86.3% | [2] 102% | [3] 122% | [4] 108% | [5] 99.3% | [6] 102% | [8] 111%

CCOC(=O)OCC(=O)[C@@]1(O)CC[C@H]2[C@@H]3CCC4=CC(=O)CC[C@]4(C)[C@H]3[C@@H](O)C[C@@]21C
inactive: [1] 91.4% | [2] 101% | [3] 111% | [4] 98.3% | [5] 94.9% | [6] 98.3% | [8] 106%

O=C1C=CC(=O)N1c1ccccc1N1C(=O)C=CC1=O
inactive: [1] 102% | [2] 104% | [3] 122% | [4] 57.9% | [5] 97.1% | [6] 105% | [8] 117%

O=C(CSc1ncc(-c2ccccc2)n1-c1ccccc1)Nc1ccc(-c2nc3ccccc3s2)cc1
inactive: [1] 56.3% | [2] 103% | [3] 55.9% | [4] 64.4% | [5] 31.2% | [6] 42.1% | [8] 51.1%

Cc1ccc(C(=O)Cc2ccccc2)c(O)c1
inactive: [1] 95.8% | [2] 105% | [3] 115% | [4] 105% | [5] 99.9% | [6] 108% | [8] 110%
